This is one part of a sample in which hits are shown more often than they occur.
FECH block: inhibitors of human ferrochelatase | P22830 | calls only at 10 µM (by protocol) | 20,000 tested, 3.3% active | purified FECH, Ni-mesoporphyrin absorbance 550 nm | AID 1671448;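 active means enzyme reaction rate more than 3 SD below the solvent-only control wells on the same plate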;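 further: lower slope than DMSO wells means FECH inhibition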
Target sequence (P22830 whole entry, looked up): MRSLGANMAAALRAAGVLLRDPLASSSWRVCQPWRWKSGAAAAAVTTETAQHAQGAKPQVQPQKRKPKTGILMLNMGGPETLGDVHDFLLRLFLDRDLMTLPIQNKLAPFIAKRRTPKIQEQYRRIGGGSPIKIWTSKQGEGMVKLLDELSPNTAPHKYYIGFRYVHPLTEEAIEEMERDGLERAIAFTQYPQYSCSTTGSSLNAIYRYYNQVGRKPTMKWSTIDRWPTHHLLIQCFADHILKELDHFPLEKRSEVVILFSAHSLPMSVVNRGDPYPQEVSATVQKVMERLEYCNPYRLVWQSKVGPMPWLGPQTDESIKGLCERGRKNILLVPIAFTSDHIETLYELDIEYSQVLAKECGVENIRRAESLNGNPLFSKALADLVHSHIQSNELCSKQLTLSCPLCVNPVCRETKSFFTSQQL
* = called active by the depositor; i = inactive; + = active, no number.

SMILES	FECH block
Cc1ccc(N2C(=O)N(Cc3cc(F)cc(F)c3)c3ccccc3S2(=O)=O)c(C)c1	+
CCCCc1ncc(CN2CCc3[nH]cnc3C2c2cccc(O)c2)[nH]1 (configuration not stated)	i
Cc1cccc(CNCCC(=O)Nc2ccc(C(N)=O)cc2)c1C	i
COc1cccc(CNC(=O)CN2C(=O)CC(c3ccc(Br)s3)=Nc3ccccc32)c1	i
Cc1ccccc1Nc1nc(N2CCC(Cc3ccccc3)CC2)nc2c1cnn2-c1ccccc1	i
CCN1C(SCC(=O)Nc2cc(OC)cc(OC)c2)=NS(=O)(=O)c2ccccc21	i
CCCc1ccc(S(=O)(=O)NCc2nc3cccnc3n2C2CC2)cc1	i
CCCC(=O)Nc1nc2n(n1)C(c1c(F)cccc1Cl)C=C(c1ccccc1)N2 (configuration not stated)	+
CNC(=O)C1CCN(Cc2cccc(C(=O)Nc3cccc(CO)c3C)c2)C1 (configuration not stated)	i
Cc1ccc(N2C(=O)CCS2(=O)=O)cc1S(=O)(=O)N1CCN(c2ccccn2)CC1	i
COc1nc2c(cc1C(=O)N1CCn3cncc3C1)CCC2	i
COc1cccc(C(=O)NC2CC(=O)N(c3ccc(F)cc3)C2)c1 (configuration not stated)	i
COc1ccc(-c2ncc3c(=O)n(Cc4cccnc4)c(=O)n(C)c3n2)cc1	+
COc1cccc(OC)c1-c1c(-c2ccccc2)ncn1CC1COCCO1 (configuration not stated)	i
O=C1CN(Cc2ccccc2Cl)S(=O)(=O)c2ccccc2N1Cc1ccc(Cl)cc1	i
CCc1cccc(C)c1NC(=O)c1nc2ccccc2n(C)c1=O	i
CCC(=O)Nc1nc2n(n1)C(c1ccc(Cl)cc1)C=C(c1ccccc1)N2 (configuration not stated)	i
CCc1c(C)nc2ncnn2c1Sc1ccc(NC(=O)c2ccc(OC)cc2)cc1	i
CCOC(=O)c1cc2n(n1)CC(C)(C(=O)NCCC(C)C)N(c1ccc3c(c1)OCO3)C2=O (configuration not stated)	i
C=C(C)COc1ccc(C(=O)NC(C)Cc2cnccn2)cc1 (configuration not stated)	+
CCc1c(C)nc2ncnn2c1Sc1ccccc1NC(=O)c1ccc(F)cc1	+
COc1ccc(N2C(=O)CCS2(=O)=O)cc1S(=O)(=O)Nc1ccc(Oc2ccccc2)cc1	i
Cc1nc2nc(C3CC3)[nH]n2c(=O)c1NC(=O)Nc1ccc(Cl)cc1	i
Cc1ccc(NC(=O)CN2CCN(Cc3ccccc3C)S2(=O)=O)cc1C	i
CCc1ccccc1NC(=O)CN1CCN(Cc2ccccc2C)S1(=O)=O	i
SMILES	FECH block
CCOc1ccc(N2CC(C(=O)O)CC2=O)cc1C(F)(F)F (configuration not stated)	i
O=S(=O)(NCc1nc2cccnc2n1C1CC1)c1ccc(F)c(Cl)c1	i
Cc1ccc(CN2c3ccccc3-c3nc(SCC(=O)Nc4ccc(F)c(Cl)c4)ncc3S2(=O)=O)cc1	+
CC1CCN(CCNC(=O)C2CCN(c3ccc(-c4ccccc4)nn3)CC2)CC1	i
Cc1cccc(C)c1NCc1nc2nc3c(c(=O)n2[nH]1)CCC3	+
C=CCn1c(=O)c2cnc(-c3ccc(OC)cc3)nc2n(CC)c1=O	i
Cn1c(=O)n(CC(=O)NCc2ccccc2Cl)c(=O)c2cnc(-c3ccccc3)nc21	i
CC(=O)c1ccc(C(=O)N2CCCC3(C=Cc4ccccc4O3)CC2)cc1 (configuration not stated)	i
COc1cccc(N2CCN(S(=O)(=O)c3cc(C(=O)N4CCCC4)cs3)CC2)c1	i
CCCCN(Cc1ccc(F)cc1)C(=O)CNC(=O)N(C)C	i
CNc1ccccc1C(=O)N1CCC2(CC1)C(=O)NCCN2C	i
CCCN(Cc1cccnc1)C(=O)c1ccccc1NC	i
O=C(c1ccccc1)N1CCC(NCCc2nc3ccccc3[nH]2)CC1	i
CCn1ccnc1CN(C)Cc1noc(C)n1	i
CCOC(=O)c1cc2ccsc2n1CC(=O)N(CC)c1ccccc1	+
Cc1cc(C)n2nc(CN(c3cccc(Cl)c3)S(=O)(=O)c3ccccc3)nc2n1	i
CCC(NC(=O)CCC(=O)NC1CCCCCCC1)c1ccnn1C (configuration not stated)	+
CCOc1ccccc1NC(=O)CN1CCCN(Cc2cccc(C)c2)S1(=O)=O	+
COc1ncccc1NC(=O)c1cccc(CN2[C@@H]3CC[C@H]2CC(O)C3)c1 (some centres not stated)	i
Cc1cc(C)n2nc(CN(C(=O)Cc3ccccc3)c3ccc(Cl)cc3)nc2n1	i
Cc1ccc(-c2nc3cccnc3n2CCNS(=O)(=O)c2ccc(C)c(C)c2)cc1	+
COc1ccc(N2CC(NC(C)=O)CC2=O)cc1 (configuration not stated)	i
Cc1ccc(Cn2c(CNS(=O)(=O)c3ccc(CC(C)C)cc3)nc3cccnc32)cc1	i
O=C(NCc1ccc(-n2cncn2)cc1)c1scc2c1OCCO2	i
CCc1cc(CN(C)C(=O)CN2CCOc3ccccc3C2)on1	i
SMILES	FECH block
Cc1ccc(NC(=O)c2ccccc2C)cc1OCc1cc(=O)n2cccc(C)c2n1	i
COc1ccccc1CNc1nc2nc(CNc3ccccc3)cc(=O)n2[nH]1	i
Cc1cc(C(=O)N2C[C@@H](N)C[C@H]2C(=O)NC(C)C)c(-c2ccccc2)o1	i
Cc1cc(C)n2nc(CN(C(=O)Cc3ccccc3)c3ccc(F)cc3)nc2n1	i
COc1cc2c(cc1-c1nccn1-c1ccc3nc(CO)[nH]c3c1)CCC2	i
CCn1nc(C(=O)O)c2c1CCN(C(=O)C1CCCN(Cc3ccco3)C1)C2 (configuration not stated)	i
COc1ccc(F)c(-c2nc(Cn3cnc(C)c3)c(C)o2)c1	i
COc1cccc(NCc2cc(=O)n3[nH]c(NCc4ccccc4Cl)nc3n2)c1	+
CCCn1ncc(C(=O)N(Cc2nccn2C)C2CC2)c1C	i
COc1ccc(S(=O)(=O)NCCn2c(-c3ccc(C)cc3)nc3cccnc32)cc1	i
O=C(c1ccc(CN2C(=O)CCn3nc(-c4cccc(Cl)c4)cc32)cc1)N1CCCC1	i
CCCc1c(C)nc2ncnn2c1Sc1ccc(NC(=O)c2ccccc2Cl)cc1	+
CCCNc1nc(Nc2ccc(OC)cc2)c2cnn(-c3ccccc3)c2n1	+
COc1ccc(Cl)cc1NCc1cc(=O)n2[nH]c(-c3ccccc3C)nc2n1	i
CCOC(=O)c1c(NC(=O)c2ccc(N3C(=O)CCC3=O)cc2)sc2c1CCN(C(C)C)C2	+
CCn1ccc(C(=O)N(C)CCSc2ccc(C)cc2)n1	i
COc1ccc(C2C=C(c3ccccc3)Nc3nc(NC(=O)c4ccc(Cl)cc4)nn32)cc1 (configuration not stated)	i
Cc1cc(C)cc(S(=O)(=O)NCc2nc3cccnc3n2CC(C)C)c1	i
COc1ccc(NC(=O)CN2c3ccc(Br)cc3-c3ccccc3S2(=O)=O)cc1	i
Cc1ccc(CN2CCCN(Cc3c(F)cccc3Cl)S2(=O)=O)cc1	+
CN(Cc1ccc(C(=O)Nc2ccc3c(c2)ncn3C)cc1)Cc1cnccn1	i
CC(=O)Nc1ccccc1-n1cnnc1	i
Cc1ccc(CNc2ncnc3oc4c(c23)CCCC4)o1	i
COc1ccc(CCNS(=O)(=O)c2ccc(N3C(=O)CCS3(=O)=O)cc2)cc1OC	i
Cc1ccccc1NCc1cc(=O)n2[nH]c(NCc3ccccc3Cl)nc2n1	+
Fc1cccc(F)c1CCC1CCCN(Cc2cscn2)C1 (configuration not stated)	i
CCN1C(SCC(=O)Nc2c(C)cccc2C)=NS(=O)(=O)c2ccccc21	+
Cc1cc(N(C)C)nc(N2CCN(S(=O)(=O)c3ccc(C)c(C)c3)CC2)n1	i

Bioassay records deposited in PubChem by Corson Lab, School of Medicine, Indiana University.
